# Substitutions are numbered along the chain they refer to.
# Columns and labels:
# Experiment in all cases: PBM; 200 nM protein, PBS
# Settings in all cases: dsDNA, one strand shown
# [1] = molecular target: T1, VENTX (Homo sapiens, UniProt O95231 78-163, R121Q)
# T1 sequence: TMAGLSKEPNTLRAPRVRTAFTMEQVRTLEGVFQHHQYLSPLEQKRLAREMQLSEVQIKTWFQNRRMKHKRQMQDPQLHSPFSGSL
# [2] = molecular target: T2, VENTX (Homo sapiens, UniProt O95231 78-163)
# T2 sequence: T1 sequence with Q44R
# [3] = molecular target: T3, VENTX (Homo sapiens, UniProt O95231 78-163, Y115F)
# T3 sequence: T1 sequence with Y38F, Q44R
Sequence,binding signal [1],binding signal [2],binding signal [3]
ACTATTTA,"10.1 upbm affinity estimate (log intensity, higher = more binding, comparable within an allelic series)","10.6 upbm affinity estimate (log intensity, higher = more binding, comparable within an allelic series)","10.1 upbm affinity estimate (log intensity, higher = more binding, comparable within an allelic series)"
CCATTAGG,"11.7 upbm affinity estimate (log intensity, higher = more binding, comparable within an allelic series)","12.4 upbm affinity estimate (log intensity, higher = more binding, comparable within an allelic series)","11.4 upbm affinity estimate (log intensity, higher = more binding, comparable within an allelic series)"
ATTATGTC,"10.5 upbm affinity estimate (log intensity, higher = more binding, comparable within an allelic series)","11 upbm affinity estimate (log intensity, higher = more binding, comparable within an allelic series)","10.4 upbm affinity estimate (log intensity, higher = more binding, comparable within an allelic series)"
CGAGACCG,"8.25 upbm affinity estimate (log intensity, higher = more binding, comparable within an allelic series)","8.39 upbm affinity estimate (log intensity, higher = more binding, comparable within an allelic series)","8.28 upbm affinity estimate (log intensity, higher = more binding, comparable within an allelic series)"
ATCGATAA,"10.3 upbm affinity estimate (log intensity, higher = more binding, comparable within an allelic series)","11 upbm affinity estimate (log intensity, higher = more binding, comparable within an allelic series)","10.2 upbm affinity estimate (log intensity, higher = more binding, comparable within an allelic series)"
AATCCATT,"10.1 upbm affinity estimate (log intensity, higher = more binding, comparable within an allelic series)","10.5 upbm affinity estimate (log intensity, higher = more binding, comparable within an allelic series)","9.94 upbm affinity estimate (log intensity, higher = more binding, comparable within an allelic series)"
GCTAAATA,"10.1 upbm affinity estimate (log intensity, higher = more binding, comparable within an allelic series)","10.6 upbm affinity estimate (log intensity, higher = more binding, comparable within an allelic series)","10 upbm affinity estimate (log intensity, higher = more binding, comparable within an allelic series)"
CGATTAGC,"11.7 upbm affinity estimate (log intensity, higher = more binding, comparable within an allelic series)","12.8 upbm affinity estimate (log intensity, higher = more binding, comparable within an allelic series)","11.6 upbm affinity estimate (log intensity, higher = more binding, comparable within an allelic series)"
CTACCCGC,"8.06 upbm affinity estimate (log intensity, higher = more binding, comparable within an allelic series)","8.07 upbm affinity estimate (log intensity, higher = more binding, comparable within an allelic series)","8.08 upbm affinity estimate (log intensity, higher = more binding, comparable within an allelic series)"
GTTAATAA,"10.8 upbm affinity estimate (log intensity, higher = more binding, comparable within an allelic series)","11.2 upbm affinity estimate (log intensity, higher = more binding, comparable within an allelic series)","10.6 upbm affinity estimate (log intensity, higher = more binding, comparable within an allelic series)"
CGGGCGCC,"8.04 upbm affinity estimate (log intensity, higher = more binding, comparable within an allelic series)","8.22 upbm affinity estimate (log intensity, higher = more binding, comparable within an allelic series)","8.23 upbm affinity estimate (log intensity, higher = more binding, comparable within an allelic series)"
TCGATTAA,"11.4 upbm affinity estimate (log intensity, higher = more binding, comparable within an allelic series)","12.3 upbm affinity estimate (log intensity, higher = more binding, comparable within an allelic series)","11.2 upbm affinity estimate (log intensity, higher = more binding, comparable within an allelic series)"
CATTAGAA,"10.5 upbm affinity estimate (log intensity, higher = more binding, comparable within an allelic series)","11.1 upbm affinity estimate (log intensity, higher = more binding, comparable within an allelic series)","10.4 upbm affinity estimate (log intensity, higher = more binding, comparable within an allelic series)"
CGATTAAG,"11.4 upbm affinity estimate (log intensity, higher = more binding, comparable within an allelic series)","12.4 upbm affinity estimate (log intensity, higher = more binding, comparable within an allelic series)","11.3 upbm affinity estimate (log intensity, higher = more binding, comparable within an allelic series)"
GCGCAGCA,"7.82 upbm affinity estimate (log intensity, higher = more binding, comparable within an allelic series)","7.9 upbm affinity estimate (log intensity, higher = more binding, comparable within an allelic series)","7.91 upbm affinity estimate (log intensity, higher = more binding, comparable within an allelic series)"
ACCACGCC,"7.95 upbm affinity estimate (log intensity, higher = more binding, comparable within an allelic series)","8.09 upbm affinity estimate (log intensity, higher = more binding, comparable within an allelic series)","7.97 upbm affinity estimate (log intensity, higher = more binding, comparable within an allelic series)"

Sequence,binding signal [1],binding signal [2],binding signal [3]
GTCCACGA,"8.05 upbm affinity estimate (log intensity, higher = more binding, comparable within an allelic series)","7.92 upbm affinity estimate (log intensity, higher = more binding, comparable within an allelic series)","7.98 upbm affinity estimate (log intensity, higher = more binding, comparable within an allelic series)"
AAATATCT,"9.87 upbm affinity estimate (log intensity, higher = more binding, comparable within an allelic series)","10 upbm affinity estimate (log intensity, higher = more binding, comparable within an allelic series)","9.74 upbm affinity estimate (log intensity, higher = more binding, comparable within an allelic series)"
GGTCGGGA,"8.05 upbm affinity estimate (log intensity, higher = more binding, comparable within an allelic series)","8.36 upbm affinity estimate (log intensity, higher = more binding, comparable within an allelic series)","8.02 upbm affinity estimate (log intensity, higher = more binding, comparable within an allelic series)"
AATATTTG,"9.84 upbm affinity estimate (log intensity, higher = more binding, comparable within an allelic series)","10 upbm affinity estimate (log intensity, higher = more binding, comparable within an allelic series)","9.7 upbm affinity estimate (log intensity, higher = more binding, comparable within an allelic series)"
AGCCCGAA,"8.34 upbm affinity estimate (log intensity, higher = more binding, comparable within an allelic series)","8.32 upbm affinity estimate (log intensity, higher = more binding, comparable within an allelic series)","8.13 upbm affinity estimate (log intensity, higher = more binding, comparable within an allelic series)"
ACGTAATA,"10.2 upbm affinity estimate (log intensity, higher = more binding, comparable within an allelic series)","10.5 upbm affinity estimate (log intensity, higher = more binding, comparable within an allelic series)","10.1 upbm affinity estimate (log intensity, higher = more binding, comparable within an allelic series)"
CCCCGTAC,"8.03 upbm affinity estimate (log intensity, higher = more binding, comparable within an allelic series)","8.06 upbm affinity estimate (log intensity, higher = more binding, comparable within an allelic series)","8.02 upbm affinity estimate (log intensity, higher = more binding, comparable within an allelic series)"
CGAGCCAC,"8.17 upbm affinity estimate (log intensity, higher = more binding, comparable within an allelic series)","8.51 upbm affinity estimate (log intensity, higher = more binding, comparable within an allelic series)","8.31 upbm affinity estimate (log intensity, higher = more binding, comparable within an allelic series)"
CCGATTAA,"11.3 upbm affinity estimate (log intensity, higher = more binding, comparable within an allelic series)","12.5 upbm affinity estimate (log intensity, higher = more binding, comparable within an allelic series)","11.3 upbm affinity estimate (log intensity, higher = more binding, comparable within an allelic series)"
GTTATTCA,"9.35 upbm affinity estimate (log intensity, higher = more binding, comparable within an allelic series)","9.76 upbm affinity estimate (log intensity, higher = more binding, comparable within an allelic series)","9.4 upbm affinity estimate (log intensity, higher = more binding, comparable within an allelic series)"
AAACTAAT,"11 upbm affinity estimate (log intensity, higher = more binding, comparable within an allelic series)","11.7 upbm affinity estimate (log intensity, higher = more binding, comparable within an allelic series)","11 upbm affinity estimate (log intensity, higher = more binding, comparable within an allelic series)"
CTCGGACC,"8.07 upbm affinity estimate (log intensity, higher = more binding, comparable within an allelic series)","8.13 upbm affinity estimate (log intensity, higher = more binding, comparable within an allelic series)","8.15 upbm affinity estimate (log intensity, higher = more binding, comparable within an allelic series)"
AGGTCAGG,"8.18 upbm affinity estimate (log intensity, higher = more binding, comparable within an allelic series)","8.14 upbm affinity estimate (log intensity, higher = more binding, comparable within an allelic series)","8.06 upbm affinity estimate (log intensity, higher = more binding, comparable within an allelic series)"
CTAATCGA,"11.6 upbm affinity estimate (log intensity, higher = more binding, comparable within an allelic series)","12.5 upbm affinity estimate (log intensity, higher = more binding, comparable within an allelic series)","11.1 upbm affinity estimate (log intensity, higher = more binding, comparable within an allelic series)"
AAATTCGT,"9.56 upbm affinity estimate (log intensity, higher = more binding, comparable within an allelic series)","9.96 upbm affinity estimate (log intensity, higher = more binding, comparable within an allelic series)","9.72 upbm affinity estimate (log intensity, higher = more binding, comparable within an allelic series)"

# — paper PMC11006913
